These results are taken from PubChem BioAssay.

Calls of active or inactive are those of the source.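 Rule for the calls, unless noted: active = mean inhibition above 46.68%, the untreated control wells mean plus 3 SD; inactive = the rest.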

In test [1] the target is Nuclear receptor coactivator 3 (Homo sapiens) (UniProt Q9Y6Q9). Nature of the test: NCOA3 GAL4-fusion reporter inhibition – cell-based, luminescence, quadruplicate, confirmation (AID 588792;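 active = mean inhibition over 43.08%, the solvent-only control mean plus 3 SD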;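 note: 0% = DMSO treated cells and 100% = gossypol at 36 µM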). The following applies: HEK293 GAL4-SRC3 luciferase reporter, at 3.6 µM, stronger effect = higher value. For orientation: Reporter assays use an easily measured gene product as a stand-in for the process of interest.

Test [2] has as its system transactivating tegument protein VP16 (Human herpesvirus 1), Gal4-VP16 luciferase reporter. Nature of the test: repression of VP16-driven luciferase reporter – cell-based, luminescence, high throughput, counter-screen for SRC3 inhibitor project (AID 588794; in the data active = inhibition above about 30%). The settings on record: mammalian cells, at 3.6 µM, stronger effect = higher value.
In test [3] the target is Nuclear receptor coactivator 1 (Homo sapiens) (UniProt Q15788). Nature of the test: NCOA1 GAL4-fusion reporter inhibition – cell-based, luminescence, quadruplicate, confirmation (AID 588820).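 Note: 0% = DMSO wells and 100% = gossypol 36 µM treated wells.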 The following applies: HEK293 GAL4-SRC1 luciferase reporter, at 3.6 µM, stronger effect = higher value.
The nature of test [4]: repression of VP16-driven luciferase reporter – cell-based, luminescence, high throughput, counter-screen for SRC1 inhibitor project (AID 588824; in the data active = inhibition above about 25%). The following applies: cell-based VP16 transactivation luciferase luminescence; at 3.6 µM; stronger effect = higher value.
Test [5] concerns transactivating tegument protein VP16 (Human herpesvirus 1). Nature of the test: compounds suppressing VP16-driven luciferase signal – cell-based, luminescence, single concentration, counter-screen for SRC2 inhibitor project (AID 652007; in the data active = inhibition above about 36%). The following applies: cell-based VP16 transactivation luciferase reporter, at 8.9 µM, stronger effect = higher value. A general note: The purpose of a counterscreen is to sort out artefacts and off-target activity.

Test [6] concerns the target Nuclear receptor coactivator 2 (Homo sapiens) (UniProt Q15596). Nature of the test: inhibition of GAL4-SRC2 driven luciferase expression – cell-based, luminescence, HEK293, triplicate, confirmation (AID 652008;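 active = mean inhibition above 46.5%, the solvent-only control mean plus 3 SD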;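 note: 0% = DMSO-treated cells and 100% = Gossypol at 36 µM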). The settings on record: HEK293 GAL4-SRC2 luciferase reporter, at 8.9 µM, stronger effect = higher value.

Chain of Nuclear receptor coactivator 1 (Homo sapiens) (Q15788 whole entry, looked up, the tested form may be a part): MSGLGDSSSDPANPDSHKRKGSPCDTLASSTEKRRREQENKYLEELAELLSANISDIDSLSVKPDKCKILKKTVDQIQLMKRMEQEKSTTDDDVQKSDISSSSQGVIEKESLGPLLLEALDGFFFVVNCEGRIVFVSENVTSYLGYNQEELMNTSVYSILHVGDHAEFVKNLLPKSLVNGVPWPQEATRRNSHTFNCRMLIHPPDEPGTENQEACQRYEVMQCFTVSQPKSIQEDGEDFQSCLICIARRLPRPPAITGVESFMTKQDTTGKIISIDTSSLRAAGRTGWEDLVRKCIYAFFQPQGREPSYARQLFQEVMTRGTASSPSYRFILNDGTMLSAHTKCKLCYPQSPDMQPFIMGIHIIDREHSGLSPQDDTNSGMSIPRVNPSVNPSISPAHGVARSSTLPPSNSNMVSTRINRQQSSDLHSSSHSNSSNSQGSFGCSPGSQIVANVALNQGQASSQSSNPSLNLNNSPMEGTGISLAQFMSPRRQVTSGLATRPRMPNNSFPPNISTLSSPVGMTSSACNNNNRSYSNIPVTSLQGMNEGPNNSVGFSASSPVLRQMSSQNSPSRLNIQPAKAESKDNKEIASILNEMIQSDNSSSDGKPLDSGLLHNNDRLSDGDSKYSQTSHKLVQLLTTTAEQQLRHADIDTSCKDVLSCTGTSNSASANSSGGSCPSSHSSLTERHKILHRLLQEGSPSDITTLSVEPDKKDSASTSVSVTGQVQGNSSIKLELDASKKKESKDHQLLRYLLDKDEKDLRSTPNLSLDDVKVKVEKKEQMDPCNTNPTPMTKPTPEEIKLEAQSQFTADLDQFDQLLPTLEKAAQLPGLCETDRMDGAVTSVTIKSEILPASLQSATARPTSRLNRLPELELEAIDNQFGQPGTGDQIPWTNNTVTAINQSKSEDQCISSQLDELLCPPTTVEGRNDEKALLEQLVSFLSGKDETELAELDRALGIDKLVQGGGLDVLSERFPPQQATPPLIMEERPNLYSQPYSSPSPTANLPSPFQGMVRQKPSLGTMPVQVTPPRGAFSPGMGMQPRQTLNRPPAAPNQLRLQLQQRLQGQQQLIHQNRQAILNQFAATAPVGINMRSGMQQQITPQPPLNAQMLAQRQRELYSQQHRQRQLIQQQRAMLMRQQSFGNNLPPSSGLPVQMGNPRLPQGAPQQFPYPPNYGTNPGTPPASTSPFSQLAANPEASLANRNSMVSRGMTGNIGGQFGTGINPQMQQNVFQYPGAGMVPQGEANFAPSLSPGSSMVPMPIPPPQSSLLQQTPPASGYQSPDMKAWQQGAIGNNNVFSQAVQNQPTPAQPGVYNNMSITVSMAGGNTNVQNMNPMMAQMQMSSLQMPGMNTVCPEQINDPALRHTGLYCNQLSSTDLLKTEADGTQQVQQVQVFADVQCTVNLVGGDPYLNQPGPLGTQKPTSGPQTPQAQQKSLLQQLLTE
Chain of Nuclear receptor coactivator 2 (Homo sapiens) (Q15596 whole entry, looked up, the tested form may be a part): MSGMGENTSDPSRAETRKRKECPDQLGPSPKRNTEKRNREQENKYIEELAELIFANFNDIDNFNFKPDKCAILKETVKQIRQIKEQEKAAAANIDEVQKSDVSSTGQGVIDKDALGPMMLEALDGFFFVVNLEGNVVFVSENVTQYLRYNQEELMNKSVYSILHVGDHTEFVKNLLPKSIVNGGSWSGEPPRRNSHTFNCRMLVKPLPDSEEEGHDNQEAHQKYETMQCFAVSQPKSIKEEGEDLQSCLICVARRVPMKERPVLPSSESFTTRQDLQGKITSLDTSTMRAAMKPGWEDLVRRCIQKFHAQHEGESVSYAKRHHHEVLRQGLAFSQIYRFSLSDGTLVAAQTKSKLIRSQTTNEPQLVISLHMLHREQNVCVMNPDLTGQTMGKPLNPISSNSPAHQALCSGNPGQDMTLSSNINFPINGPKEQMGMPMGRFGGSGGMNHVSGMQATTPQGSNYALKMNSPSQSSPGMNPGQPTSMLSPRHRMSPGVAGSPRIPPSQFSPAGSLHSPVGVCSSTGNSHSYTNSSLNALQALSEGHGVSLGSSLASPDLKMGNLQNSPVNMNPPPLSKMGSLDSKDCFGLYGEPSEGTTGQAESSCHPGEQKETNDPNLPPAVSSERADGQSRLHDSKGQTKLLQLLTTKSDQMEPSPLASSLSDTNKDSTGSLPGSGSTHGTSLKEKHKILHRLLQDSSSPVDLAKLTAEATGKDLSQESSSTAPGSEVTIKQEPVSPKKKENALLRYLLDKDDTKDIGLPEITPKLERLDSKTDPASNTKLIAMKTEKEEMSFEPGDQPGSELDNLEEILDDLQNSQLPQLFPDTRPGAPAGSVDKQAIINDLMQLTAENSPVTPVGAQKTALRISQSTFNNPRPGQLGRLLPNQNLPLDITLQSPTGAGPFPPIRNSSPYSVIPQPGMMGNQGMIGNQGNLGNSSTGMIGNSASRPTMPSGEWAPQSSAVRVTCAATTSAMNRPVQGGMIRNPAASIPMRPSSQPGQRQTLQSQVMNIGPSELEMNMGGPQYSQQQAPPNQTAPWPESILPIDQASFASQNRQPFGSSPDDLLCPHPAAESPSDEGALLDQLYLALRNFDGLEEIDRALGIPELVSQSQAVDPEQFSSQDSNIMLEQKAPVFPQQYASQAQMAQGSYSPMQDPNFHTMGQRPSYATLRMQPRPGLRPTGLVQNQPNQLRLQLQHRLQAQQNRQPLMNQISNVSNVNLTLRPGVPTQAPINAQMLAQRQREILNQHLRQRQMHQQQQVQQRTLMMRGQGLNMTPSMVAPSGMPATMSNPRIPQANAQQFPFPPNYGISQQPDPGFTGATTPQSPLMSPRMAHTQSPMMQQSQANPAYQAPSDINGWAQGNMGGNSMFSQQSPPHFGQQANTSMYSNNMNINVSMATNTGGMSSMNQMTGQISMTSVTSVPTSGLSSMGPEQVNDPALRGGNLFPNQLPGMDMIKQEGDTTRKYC
Chain of Nuclear receptor coactivator 3 (Homo sapiens) (Q9Y6Q9 whole entry, looked up, the tested form may be a part): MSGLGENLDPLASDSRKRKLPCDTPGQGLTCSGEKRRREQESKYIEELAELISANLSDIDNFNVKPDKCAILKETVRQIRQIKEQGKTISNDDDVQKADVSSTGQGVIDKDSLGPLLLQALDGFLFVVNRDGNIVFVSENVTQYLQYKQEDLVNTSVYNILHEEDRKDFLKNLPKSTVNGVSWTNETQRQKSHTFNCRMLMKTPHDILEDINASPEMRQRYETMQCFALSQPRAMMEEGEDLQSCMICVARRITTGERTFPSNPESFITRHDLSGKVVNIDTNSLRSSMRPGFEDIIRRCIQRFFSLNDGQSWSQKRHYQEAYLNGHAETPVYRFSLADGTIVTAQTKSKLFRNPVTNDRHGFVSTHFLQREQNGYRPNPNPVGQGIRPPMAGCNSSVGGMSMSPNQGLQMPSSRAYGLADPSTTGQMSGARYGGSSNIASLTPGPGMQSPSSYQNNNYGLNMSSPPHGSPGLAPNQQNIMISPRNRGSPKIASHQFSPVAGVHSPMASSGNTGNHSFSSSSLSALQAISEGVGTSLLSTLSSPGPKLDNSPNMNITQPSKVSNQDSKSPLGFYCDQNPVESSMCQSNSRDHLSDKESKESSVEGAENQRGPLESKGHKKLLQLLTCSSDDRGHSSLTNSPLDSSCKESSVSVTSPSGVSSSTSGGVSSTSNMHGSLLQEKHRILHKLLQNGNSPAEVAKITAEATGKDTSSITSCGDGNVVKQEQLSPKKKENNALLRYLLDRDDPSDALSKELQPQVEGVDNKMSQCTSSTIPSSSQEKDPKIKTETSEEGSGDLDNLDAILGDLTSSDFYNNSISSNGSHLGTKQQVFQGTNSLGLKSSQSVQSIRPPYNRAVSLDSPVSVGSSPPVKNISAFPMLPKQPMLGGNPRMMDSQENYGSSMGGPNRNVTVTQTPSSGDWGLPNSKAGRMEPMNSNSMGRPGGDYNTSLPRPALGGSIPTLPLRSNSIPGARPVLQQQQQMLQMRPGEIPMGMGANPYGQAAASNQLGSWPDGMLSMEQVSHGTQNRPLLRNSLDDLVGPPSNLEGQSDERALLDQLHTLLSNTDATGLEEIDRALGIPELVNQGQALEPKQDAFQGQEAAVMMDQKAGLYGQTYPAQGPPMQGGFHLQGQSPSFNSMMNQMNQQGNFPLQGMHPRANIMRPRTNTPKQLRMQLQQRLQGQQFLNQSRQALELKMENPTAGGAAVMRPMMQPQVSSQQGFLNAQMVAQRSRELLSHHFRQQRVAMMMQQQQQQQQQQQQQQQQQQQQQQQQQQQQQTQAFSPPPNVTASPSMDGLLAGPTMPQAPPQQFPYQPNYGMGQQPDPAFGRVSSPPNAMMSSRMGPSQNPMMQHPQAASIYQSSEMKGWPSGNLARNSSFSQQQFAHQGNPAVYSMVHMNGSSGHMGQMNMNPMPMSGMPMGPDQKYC

As usually defined, the inhibition is the relative decrease from the control value, in per cent. As for `Cn1c(/C=C/c2cccc([N+](=O)[O-])c2)c([N+](=O)[O-])c(=O)n(C)c1=O`, the inhibition in test [1] is 37.6% (inactive); in test [2], 41.4% (active); in test [3], 32.5% (inactive); in test [4], 40.8% (active); in test [5], 7.43% (inactive); in test [6], 25.7% (inactive).

In the case of `COCCn1c(C)cc(C(=O)COc2ccc(C)nc2[N+](=O)[O-])c1C`, the inhibition in test [1] is 24.8% (inactive); in test [2] it was 1.88% (inactive); in test [3], 12.1% (inactive); in test [4], -5.22% (inactive); in test [5], 23.8% (inactive); in test [6], 59.5% (active).

Consider `CN(C)c1ccc(/C=C/c2nc3ccccc3s2)cc1`, for which the inhibition in test [1] is 30.4% (inactive); in test [2], 28.4% (inactive); in test [3] it was 18.7% (inactive); in test [4] it was 12.9% (inactive); in test [5] it was 77.1% (active); in test [6], 84% (active).

For the compound `COc1ccc(-c2[nH]ncc2-c2ccc3c(c2)OCCO3)c(O)c1`, the inhibition is 74.4% (active) in test [1]; 58.3% (active) in test [2]; 72% (active) in test [3]; 59.5% (active) in test [4]; 11.7% (inactive) in test [5]; 47.5% (active) in test [6].

For the compound `O=C(CCl)N(C1CCCC1)C1CCS(=O)(=O)C1` (configuration not stated), the inhibition in test [1] is 71.6% (active); in test [2] it was 42.4% (active); in test [3] it was 58.3% (active); in test [4] it was 38.2% (active); in test [5], 30.6% (inactive); in test [6] it was 63.6% (active).

Turning to `C=CCOc1ccc(/C=C2\SC(=S)N(CCC(=O)O)C2=O)cc1`, the inhibition in test [1] is 32.8% (inactive); in test [2], -27% (inactive); in test [3] it was 35.5% (inactive); in test [4], -38.4% (inactive); in test [5] it was -24.5% (inactive); in test [6], 91.5% (active).

Consider `O=C(CCl)NC(Cc1ccccc1)c1ccccc1` (configuration not stated), for which the inhibition in test [1] was 52.5% (active); in test [2], 14.2% (inactive); in test [3], 24.6% (inactive); in test [4] it was 6.41% (inactive); in test [5] it was 32.8% (inactive); in test [6], 47.5% (active).
